# Reference: ChEMBL document CHEMBL1961873, “Compounds: GSK PKIS; Assays: Nanosyn kinase panel” (2012)
# Target: Serine/threonine-protein kinase Nek6 (Homo sapiens) (UniProt Q9HC98)
# Details: at 0.1 µM
# Sequence of Serine/threonine-protein kinase Nek6 (Homo sapiens) (Q9HC98 whole entry): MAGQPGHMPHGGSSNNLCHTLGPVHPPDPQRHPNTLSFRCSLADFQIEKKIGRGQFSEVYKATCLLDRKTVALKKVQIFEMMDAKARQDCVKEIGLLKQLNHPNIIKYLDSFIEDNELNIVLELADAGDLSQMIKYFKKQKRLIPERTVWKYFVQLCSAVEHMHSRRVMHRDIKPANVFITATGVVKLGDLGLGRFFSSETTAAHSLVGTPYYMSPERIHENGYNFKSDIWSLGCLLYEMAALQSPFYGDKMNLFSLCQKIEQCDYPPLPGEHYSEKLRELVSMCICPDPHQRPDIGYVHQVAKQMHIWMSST
row,SMILES,inhibition [%]
1,CCS(=O)(=O)c1ccc(OC)c(Nc2ncc(-c3cccc(OC)c3)o2)c1,-1.47
2,CCn1c(-c2nonc2N)nc2c(C#CC(C)(C)O)nc(OCCNC)cc21,2.62
3,CN1CCN(C(=O)c2ccc(NC(=O)Nc3ccc(N(C)c4ccnc(Nc5ccc(CS(C)(=O)=O)cc5)n4)cc3)cc2)CC1,1.8
4,CC(C)c1ccc(Nc2nccc(-c3cnn4ncccc34)n2)cc1,1.7
5,N#Cc1cccc(Nc2nccc(-c3cnn4ncccc34)n2)c1,3.54
6,c1ccc(Cc2nc3ccc(Nc4ncnc5ccccc45)cc3[nH]2)cc1,3.06
7,Cc1ccc(C(=O)NC2CC2)cc1-c1ccc2[nH]ncc2c1,-3.09
8,COC(=O)Nc1nc2cc(Oc3ccc(NC(=O)Nc4cccc(Br)c4)cc3)ccc2[nH]1,3.89
9,NC(=O)c1sc(-n2cnc3ccccc32)cc1OCc1ccccc1Br,-0.26
10,c1ccc(Nc2ncc(-c3ccccc3)o2)cc1,1.04
11,CCCN1CCCC(c2ccc(Nc3nc(Nc4cc(F)ccc4C(N)=O)c4cc[nH]c4n3)c(OC)c2)C1 (stereo unspecified),1.92
12,Nc1ccc(C#Cc2cncnc2Nc2ccc(OCc3cccc(F)c3)c(Cl)c2)cc1,2.73
13,CN(C)C(=O)O[C@H]1CN[C@H](C#Cc2cc3ncnc(Nc4ccc(OCc5cccc(F)c5)c(Cl)c4)c3s2)C1,1.81
14,O=C1Nc2ccc(-c3cccnc3)cc2C1=Cc1cc(Br)c(O)c(Br)c1,4.82
15,CS(=O)(=O)Nc1cccc(-c2ccc3c(NC(=O)C4CC4)n[nH]c3c2)c1,1.36
16,CCS(=O)(=O)c1ccc(OC)c(Nc2nccc(N(C)c3ccc4c(C)n[nH]c4c3)n2)c1,2.07
17,COc1cccc(-n2ncc3c(N/N=C/c4ccc(S(C)(=O)=O)cc4)ncnc32)c1,1.65

row,SMILES,inhibition [%]
1,Cc1ccc2c(-c3ccnc(Nc4cccc(C(F)(F)F)c4)n3)c(-c3ccccc3)nn2n1,6.41
2,Cc1ccc2c(-c3ccnc(Nc4ccc5c(c4)OCCO5)n3)c(-c3ccc(C(F)(F)F)cc3)nn2n1,0.53
3,NS(=O)(=O)c1ccc(-c2cc3ccncc3cc2OCc2ccccc2)cc1,3.18
4,COc1ccc2ncnc(Nc3ccc(OCc4ccccc4)cc3)c2c1,4.45
5,CCn1c(-c2nonc2N)nc2ccc(F)cc21,5.03
6,N#Cc1c(NC(=O)c2ccccc2F)sc2c1CCCC2,-4.29
7,COc1cccc(-n2nc(C)c3c(N/N=C(\C)c4ccncc4)ncnc32)c1,1.56
8,OCc1ccc(-c2nc(-c3ccccn3)c(-c3ccc4c(c3)OCO4)[nH]2)cc1,2.18
9,CCOc1nccc2c1nc(-c1nonc1N)n2CC,5.75
10,NS(=O)(=O)c1ccc(N/N=C2\C(=O)Nc3ccc(Cl)cc32)cc1,4.79
11,Cc1ccc(O)cc1Nc1ccnc2ccc(S(C)(=O)=O)cc12,1.23
12,COC(=O)c1ccc2c(c1)C(=Cc1cc(Br)c(O)c(Br)c1)C(=O)N2,0.58
13,[O-][S+]1CCN(Cc2ccc(-c3ccc4ncnc(Nc5ccc(OCc6ccccc6)c(Cl)c5)c4c3)o2)CC1,3.35
14,COc1cccc(-n2ncc3c(N/N=C/c4ccc(C)cc4)ncnc32)c1,3.25
15,O=S(=O)(CCOCc1ccc(-c2ccc3ncnc(Nc4ccc(OCc5cccc(F)c5)c(Cl)c4)c3c2)o1)c1ccccc1,0.77
16,COc1cc(/C=N/Nc2ncnc3c2cnn3C(C)C)ccc1O,2.57

# Target: Serine/threonine-protein kinase Nek6 (Homo sapiens) (UniProt Q9HC98)
# Details: at 1 µM
row,SMILES,inhibition [%]
1,CCS(=O)(=O)c1ccc(OC)c(Nc2ncc(-c3cccc(OC)c3)o2)c1,0.87
2,CCn1c(-c2nonc2N)nc2c(C#CC(C)(C)O)nc(OCCNC)cc21,1.71
3,CN1CCN(C(=O)c2ccc(NC(=O)Nc3ccc(N(C)c4ccnc(Nc5ccc(CS(C)(=O)=O)cc5)n4)cc3)cc2)CC1,-1.02
4,CC(C)c1ccc(Nc2nccc(-c3cnn4ncccc34)n2)cc1,3.3
5,N#Cc1cccc(Nc2nccc(-c3cnn4ncccc34)n2)c1,5.8
6,c1ccc(Cc2nc3ccc(Nc4ncnc5ccccc45)cc3[nH]2)cc1,4.77
7,Cc1ccc(C(=O)NC2CC2)cc1-c1ccc2[nH]ncc2c1,-3.72
8,COC(=O)Nc1nc2cc(Oc3ccc(NC(=O)Nc4cccc(Br)c4)cc3)ccc2[nH]1,3.38
9,NC(=O)c1sc(-n2cnc3ccccc32)cc1OCc1ccccc1Br,2.86
10,c1ccc(Nc2ncc(-c3ccccc3)o2)cc1,0.47
11,CCCN1CCCC(c2ccc(Nc3nc(Nc4cc(F)ccc4C(N)=O)c4cc[nH]c4n3)c(OC)c2)C1 (stereo unspecified),3.03
12,Nc1ccc(C#Cc2cncnc2Nc2ccc(OCc3cccc(F)c3)c(Cl)c2)cc1,0.63
13,CN(C)C(=O)O[C@H]1CN[C@H](C#Cc2cc3ncnc(Nc4ccc(OCc5cccc(F)c5)c(Cl)c4)c3s2)C1,-0.96
14,O=C1Nc2ccc(-c3cccnc3)cc2C1=Cc1cc(Br)c(O)c(Br)c1,0.55
15,CS(=O)(=O)Nc1cccc(-c2ccc3c(NC(=O)C4CC4)n[nH]c3c2)c1,-1.38
16,CCS(=O)(=O)c1ccc(OC)c(Nc2nccc(N(C)c3ccc4c(C)n[nH]c4c3)n2)c1,0.72
17,COc1cccc(-n2ncc3c(N/N=C/c4ccc(S(C)(=O)=O)cc4)ncnc32)c1,-0.32

row,SMILES,inhibition [%]
1,Cc1ccc2c(-c3ccnc(Nc4cccc(C(F)(F)F)c4)n3)c(-c3ccccc3)nn2n1,1.67
2,Cc1ccc2c(-c3ccnc(Nc4ccc5c(c4)OCCO5)n3)c(-c3ccc(C(F)(F)F)cc3)nn2n1,-0.1
3,NS(=O)(=O)c1ccc(-c2cc3ccncc3cc2OCc2ccccc2)cc1,3.3
4,COc1ccc2ncnc(Nc3ccc(OCc4ccccc4)cc3)c2c1,2.35
5,CCn1c(-c2nonc2N)nc2ccc(F)cc21,5.4
6,N#Cc1c(NC(=O)c2ccccc2F)sc2c1CCCC2,-1.45
7,COc1cccc(-n2nc(C)c3c(N/N=C(\C)c4ccncc4)ncnc32)c1,1.26
8,OCc1ccc(-c2nc(-c3ccccn3)c(-c3ccc4c(c3)OCO4)[nH]2)cc1,0.25
9,CCOc1nccc2c1nc(-c1nonc1N)n2CC,5.08
10,NS(=O)(=O)c1ccc(N/N=C2\C(=O)Nc3ccc(Cl)cc32)cc1,4.93
11,Cc1ccc(O)cc1Nc1ccnc2ccc(S(C)(=O)=O)cc12,4.89
12,COC(=O)c1ccc2c(c1)C(=Cc1cc(Br)c(O)c(Br)c1)C(=O)N2,2.21
13,[O-][S+]1CCN(Cc2ccc(-c3ccc4ncnc(Nc5ccc(OCc6ccccc6)c(Cl)c5)c4c3)o2)CC1,1.93
14,COc1cccc(-n2ncc3c(N/N=C/c4ccc(C)cc4)ncnc32)c1,3.08
15,O=S(=O)(CCOCc1ccc(-c2ccc3ncnc(Nc4ccc(OCc5cccc(F)c5)c(Cl)c4)c3c2)o1)c1ccccc1,0.7
16,COc1cc(/C=N/Nc2ncnc3c2cnn3C(C)C)ccc1O,1.52
